hgDAF-12 ag: activates the H. glycines DAF-12 receptor ligand-binding domain. HEK293 GAL4-hgDAF12 UAS-luciferase reporter, agonist luminescence; normalized to butyrate control. activation, % at 6.8 µM. 1.8% of 370,000 active. AID 687014;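 active = activation above a cutoff set at the mean of all screened compounds plus 3 SD, cut at about 10% in these data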;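 note: 0% = DMSO wells and 100% = sodium butyrate wells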
DAX1 inh-1: NR0B1 (DAX1) inhibition | P51843 | HEK293 Gal4-DAX1 luciferase reporter, luminescence | inhibition, % at 6.75 µM | 0.99% of 340,000 active;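 active = inhibition above the mean over all tested compounds plus 3 SD, cut at about 4.2% in these data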;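 note: 0% = DAX1-transfected cells with DMSO and 100% = empty-vector control cells with DMSO; inhibition shows as a rise in luminescence from relieved DAX1 repression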
ssDAF-12 act: S. stercoralis DAF-12 activation, primary screen | activation, % at 6.8 µM | HEK293 ssDAF-12/GRIP1 lit1-tk-luc reporter, luminescence; % of 3 µM dafachronic acid response | 1% of 370,000 active | AID 652126;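 active = activation above the mean over all tested compounds plus 3 SD, cut at about 0.9% in these data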;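 note: 0% = DMSO-only wells and 100% = 3 µM delta7-dafachronic acid wells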
DAX1 inh-2: DAX1 (NR0B1) inhibition, primary screen; inhibition, % at 6.8 µM; 1.1% of 370,000 active; HEK293T StAR-luciferase reporter, SF-1/DAX-1 repression relief;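 active = inhibition above the mean over all tested compounds plus 3 SD, cut at about 3.6% in these data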;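 note: 0% = DAX-1 cells with DMSO and 100% = cells lacking DAX-1 with DMSO; higher inhibition means more luminescence from relief of DAX-1 repression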
hcDAF12 agonist: activators of H. contortus DAF-12 nuclear receptor. HEK293 hcDAF-12 lit1-tk-luc reporter, luminescence; 0% DMSO, 100% Δ7-dafachronic acid. activation, % at 6.8 µM. 1.4% of 370,000 active;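 active = activation above the mean of all tested compounds plus 3 SD, cut at about 5.5% in these data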;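 note: 100% = response to 3 µM Δ7-dafachronic acid high control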
LXRb hcDAF ctr: activates human LXR-beta, counter-screen for hcDAF-12 agonists | shares compounds with hcDAF12 agonist | HEK293 Gal4-LXR tk-luc reporter, luminescence, 24 h; normalized: DMSO 0%, positive control 100% | activation, % at 6.8 µM | 3,400 tested, under 10 active | AID 743027;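 active = mean percent activation of the reporter above a cutoff set as the average over tested compounds plus their standard deviation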
Target sequence (P55055 whole entry, looked up, the tested form may be a part): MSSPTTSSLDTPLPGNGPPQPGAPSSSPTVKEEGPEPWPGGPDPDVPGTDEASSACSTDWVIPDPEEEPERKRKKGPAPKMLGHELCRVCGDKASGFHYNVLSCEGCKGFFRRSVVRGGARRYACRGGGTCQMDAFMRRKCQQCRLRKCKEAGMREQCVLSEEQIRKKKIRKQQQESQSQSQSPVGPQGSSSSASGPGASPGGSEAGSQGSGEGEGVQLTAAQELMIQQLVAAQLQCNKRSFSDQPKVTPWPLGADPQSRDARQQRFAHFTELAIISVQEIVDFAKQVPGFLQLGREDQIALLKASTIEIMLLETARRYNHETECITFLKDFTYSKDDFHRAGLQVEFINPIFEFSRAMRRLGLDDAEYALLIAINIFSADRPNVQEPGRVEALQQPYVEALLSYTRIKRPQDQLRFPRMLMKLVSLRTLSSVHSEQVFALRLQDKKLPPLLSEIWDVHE
hcDAF12 conf: confirmation of H. contortus DAF-12 agonists; 61% of 3,400 active; shares compounds with hcDAF12 agonist; HEK293 hcDAF-12 lit1-tk-luc reporter, luminescence; % of Δ7-dafachronic acid response; activation, % at 6.8 µM;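 active = mean activation across triplicate tests above the threshold derived from the earlier primary screen, cut at about 5.5% in these data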;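 note: 0% = DMSO only wells and 100% = 3 µM Δ7-dafachronic acid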
hgDAF12 ag: confirmation of H. glycines DAF-12 agonists. HEK293 GAL4-hgDAF12 luciferase reporter, agonist mode; percent of butyrate response. shares compounds with hgDAF-12 ag. AID 743050. activation, % at 6.8 µM. 80% of 3,300 active;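 active = mean activation over triplicate wells above the hit cutoff derived from the earlier primary screen, cut at about 11% in these data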;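 note: 0% = DMSO low control and 100% = 2 mM sodium butyrate high control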
LXRb DAF12 ctr: activates human LXR-beta, counter-screen for DAF-12 agonists | shares compounds with hgDAF-12 ag | HEK293 Gal4-LXR luciferase reporter, 24 h | activation, % at 6.8 µM | 3,300 tested, under 10 active | AID 743051;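 active = mean activation of the triplicate above a set limit carried over from the primary screen, none filed active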
Active calls of the source: *; · = no result shown. The list is not random: actives were taken first. Their share in the collection is about 4.1%.

SMILES	hgDAF-12 ag	DAX1 inh-1	ssDAF-12 act	DAX1 inh-2	hcDAF12 agonist	LXRb hcDAF ctr	hcDAF12 conf	hgDAF12 ag	LXRb DAF12 ctr
C[C@H](CO)N1C[C@H](C)[C@@H](CN(C)C(=O)c2ccc(N3CCN(C)CC3)cc2)OCc2cn(nn2)CCCC1=O	2	·	-1	0	1	·	·	·	·
CN1OC[C@@H]2CN[C@H](c3ccc(-c4cc5ccccc5o4)cc3)C[C@@H]21	·	-5	·	·	·	·	·	·	·
Cc1ccc(N2Cc3ccccc3C2=O)cc1	16*	5.4*	1.5*	2	12*	2	8.8*	17*	1
O=C(NC(=S)Nc1ccccc1)c1ccc(Br)o1	17*	2	-1	2	7.9*	1	7.6*	13*	0
c1ccc(-c2csc(Nc3cccnc3)n2)cc1	21*	1	1.5*	-1	8.1*	0	7.9*	14*	1
O=C(O)c1ccc(S(=O)(=O)NN=Cc2c[nH]c3ccccc23)cc1	1	1	0	-1	3	·	·	·	·
CN(C)C=Nc1ccc2nc3c(cc2c1)[nH]c1ccccc13	17*	1	1.9*	2	18*	1	13*	19*	1
CC(C)[C@H](NC(=O)C1CCCC1)C(=O)N1CCC[C@H]1C(=O)NCCc1ccccc1Cl	1	·	0	0	1	·	·	·	·
COc1ccc(/C(=N/Nc2ncnc3ccccc23)C(=O)O)cc1	16*	1	1.8*	2	11*	0	7.5*	16*	1
O=C(NC1CCCCN(Cc2cccc(F)c2)C1=O)c1ccc2ccccc2c1 (stereo unspecified)	2	·	-1	0	-3	·	·	·	·
O=C(Nc1nc2ccccc2[nH]1)c1cccc(F)c1	17*	0	2.3*	2	13*	2	12*	18*	1
COC(=O)[C@]12C[C@H](CC(=O)NCc3ccc(OC)c(OC)c3)C(=O)N(Cc3ccco3)C1=C[C@H](C(C)(C)C)O[C@@H]2C	0	·	-1	0	-1	·	·	·	·
COc1ccc(S[C@]2(C(=O)N3CCN(c4ncccn4)CC3)CC(=O)N(C(=O)C3CC3)[C@@H]2c2ccc(OC)cc2)cc1	1	·	-1	-1	-1	·	·	·	·
Nn1c(SCC(=O)Nc2ccccc2-c2ccccc2)nnc1-c1cc(-c2ccc(F)cc2)n[nH]1	2	·	-1	0	0	·	·	·	·
O=[N+]([O-])c1ccc(Cc2nnc(-c3ccc(F)cc3)o2)cc1	9	2	0	1	4	·	·	·	·
COc1ccccc1C(=O)Nc1ccc2c(c1)OCCO2	14*	2	1	2	6.8*	1	6.6*	14*	1
CCCCC(=O)Nc1ccc(C(=O)NNC(=O)c2ccc(C)c(Br)c2)cc1	0	-1	-1	0	-1	·	·	·	·
COc1ccccc1C(=O)NC1CCCCN(C)C1=O (stereo unspecified)	-4	·	-1	0	-1	·	·	·	·
CC(C)c1ccc(OCc2nc(-c3ccccn3)no2)c(Br)c1	15*	0	0.9*	4.1*	7.6*	1	7.0*	16*	1
O=C(Nc1ccc2c(c1)OCO2)c1noc2c1CCCC2	15*	2	1	2	8.1*	2	8.5*	16*	1
CCOC(=O)/C(=N\Nc1ncnc2ccccc12)c1ccc(OC)cc1	18*	1	2.4*	3	17*	2	11*	17*	1
COc1ccc(-c2cc(=O)c3ccccc3o2)cc1	20*	8.4*	0	4	9.0*	1	8.2*	15*	1
CCn1c(SCC(=O)c2cc(OC)ccc2OC)nnc1-c1ccncc1	-3	0	0	0	3	·	·	·	·
CCN1CCCCC(NC(=O)c2ccc(F)cc2)C1=O (stereo unspecified)	1	·	-1	1	0	·	·	·	·
CC(=O)Nc1cccc(/C(C)=N/NC(=O)c2cccs2)c1	18*	4	0	2	6.7*	0	1	1	0
SMILES	hgDAF-12 ag	DAX1 inh-1	ssDAF-12 act	DAX1 inh-2	hcDAF12 agonist	LXRb hcDAF ctr	hcDAF12 conf	hgDAF12 ag	LXRb DAF12 ctr
COc1ccc(-c2cc(-c3ccccc3O)[nH]n2)cc1OC	16*	4	0	3.6*	7.9*	1	3	16*	1
COc1ccc2cc(C(N)=O)c(=Nc3ccccc3)oc2c1	14*	2	0	4.3*	14*	1	2	13*	1
O=C(c1ccc(F)cc1)N1CCN2C(=O)c3ccccc3C12c1ccccc1 (stereo unspecified)	-3	1	-1	0	-1	·	·	·	·
COc1ccc(CNC(=O)Cc2c(C(=O)O)[nH]c3ccccc23)cc1	0	1	1	0	0	·	·	·	·
COc1ccc(-c2cc3ccc(OC)cc3cn2)cc1	21*	1	1.1*	4.2*	9.9*	2	12*	18*	1
COc1ccc(-n2cc3ccc([N+](=O)[O-])cc3n2)cc1	21*	2	0	2	6.7*	2	7.1*	19*	1
O=C(O)c1cccc(COc2ccc3c(c2)CCC3)c1	14*	-9	2.8*	3.6*	10*	2	12*	23*	1
C=C1[C@@H](CCO)N(S(=O)C(C)(C)C)C[C@@H]1C (stereo partly specified)	0	·	0	1	-1	·	·	·	·
O=C(Nc1ccccc1)c1cc2ccccc2s1	22*	3	1.1*	4.2*	10*	2	11*	20*	1
COc1cccc(C(=O)Nc2ccc(C(=O)NCC3COc4ccccc4O3)cc2)c1 (stereo unspecified)	0	·	-1	-2	-5	·	·	·	·
Cc1ccc(NC(=O)Nc2cccs2)nc1	9	2	0	0	0	·	·	·	·
Cc1ccc(-c2nnc(-c3ccccc3Br)o2)cc1	20*	4	1.8*	3	15*	1	10*	20*	1
COc1ccc2c(c1)CN1CN(C3CCCC3)S(=O)(=O)CC21 (stereo unspecified)	5	·	0	-1	-1	·	·	·	·

High-throughput results from PubChem BioAssay.
